Test results published in the supplement of paper PMC12024529.

Test system: HEK293 WT BDD-FVIII-Gluc
Experiment: secreted FVIII-Gluc luciferase Z-score vs DMSO control; higher = more FVIII-Gluc secretion
Settings: 5 µM
Experimental: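 Natural plant-compound library (480 compounds, ST catalogue IDs) screened on HEK293 cells stably expressing WT BDD-FVIII-Gaussia luciferase fusion at 5 µM. Secreted Gluc activity in the medium is given as a Z-score relative to DMSO controls.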

Row | SMILES | secreted FVIII-Gluc luciferase Z-score
1 | Cc1ccc(C(=O)[C@@H]2[C@H]3C4COC(O4)C(=O)[C@@H]3[C@H]3C=Cc4ccccc4N32)cc1 (stereo not given in full) | -0.368
2 | COc1cc([C@@H]2c3cc4c(cc3C(OC3OC5COC(C)OC5C(O)C3O)C3COC(=O)[C@@H]32)OCO4)cc(OC)c1O (stereo not given in full) | -6.37
3 | COc1ccc(-c2cc(=O)c3ccc(O)cc3o2)cc1 | 1.22
4 | C/C(=C\CNc1ncnc2c1ncn2C1OC(CO)C(O)C1O)CO (stereo not given) | -0.332
5 | COC(=O)[C@@H]1[C@H]2C[C@H]3c4[nH]c5ccccc5c4CCN3C[C@@H]2CC[C@@H]1O | 0.00333
6 | C[C@H]1[C@H](C)CC[C@]2(C(=O)O)CC[C@]3(C)C(=CC[C@@H]4[C@@]5(C)CC[C@H](O)C(C)(C)[C@@H]5CC[C@]43C)[C@H]12 | 0.136
7 | Cc1ncc(CO)c(C=O)c1O | 1.01
8 | CCOC(=O)C1=C[C@]2(CC)CCCN3CCc4c(n1c1ccccc41)[C@@H]32 | 0.132
9 | CCOC(=O)CCC(=O)OC1C(OC2C(C)C(OC3CC(C)(OC)C(O)C(C)O3)C(C)C(=O)OC(CC)C(C)(O)C(O)C(C)C(=O)C(C)CC2(C)O)OC(C)CC1N(C)C (stereo not given) | 0.0842
10 | O=C(O)c1cc(O)c2c(c1)C(=O)c1cccc(O)c1C2=O | 0.381
11 | CC1CC[C@H](C(C)C)C(O)C1 (stereo not given in full) | 0.453
12 | Cc1c(C)c2c(c(C)c1OC(=O)CCC(=O)O)CC[C@@](C)(CCC[C@H](C)CCC[C@H](C)CCCC(C)C)O2 | 0.648
13 | CC/C=C\C[C@H]1C(=O)CC[C@@H]1CC(=O)O | 0.253
14 | O=c1c(O)c(-c2ccc(O)cc2)oc2cc(O)ccc12 | 0.511
15 | COc1cc2oc(-c3ccccc3)cc(=O)c2cc1O | 0.564
16 | COc1cc(=O)n(C)c2c(OCC(O)C(C)(C)O)cccc12 (stereo not given) | -1.05
17 | CC1=C(C/C=C(\C)CCCC(C)CCCC(C)CCCC(C)C)C(=O)c2ccccc2C1=O (stereo not given) | 0.33
18 | CN1CCc2cc3c(cc2C(=O)Cc2ccc4c(c2C1)OCO4)OCO3 | -0.0429
19 | COc1ccc2c3c1O[C@H]1C[C@@H](O)C=CC31CCN(C)C2 (stereo not given in full) | 0.116
20 | Nc1nc2c(ncn2[C@H]2C[C@H](O)[C@@H](COP(=O)(O)O)O2)c(=O)[nH]1 | 0.653

Row | SMILES | secreted FVIII-Gluc luciferase Z-score
21 | O=c1cc(-c2cccc(O)c2)oc2c(O)c(O)ccc12 | -0.194
22 | O=C(O)C1OC(O)C(O)C(O)C1O (stereo not given) | 0.395
23 | O=C(/C=C/c1ccc(O)cc1)c1ccccc1O | 0.315
24 | COc1ccc(-c2coc3cc(OC4OC(CO)C(O)C(O)C4O)cc(O)c3c2=O)cc1 (stereo not given) | -0.0597
25 | O=c1ccn(C2OC(COP(=O)(O)O)C(O)C2O)c(=O)[nH]1 (stereo not given) | 0.638
26 | O=c1cc(-c2ccc(O)c(O)c2)oc2cc(O)cc(O)c12 | -1.34
27 | Oc1ccc(/C=C/c2cc(O)cc(O)c2)cc1 | 0.294
28 | CC[C@H](CC[C@@H](C)[C@H]1CC[C@H]2[C@@H]3CC=C4C[C@@H](O)CC[C@]4(C)[C@H]3CC[C@]12C)C(C)C | -0.318
29 | Cc1cc2nc3c(=O)[nH]c(=O)nc-3n(CC(O)C(O)C(O)CO)c2cc1C (stereo not given) | 0.252
30 | CC1=CC(=O)C2CC1C2(C)C (stereo not given) | 0.115
31 | O=c1cnn(C2OC(CO)C(O)C2O)c(=O)[nH]1 (stereo not given) | -2.33
32 | C[C@H]1O[C@@H](O[C@H]2[C@@H](O)C[C@H](O[C@H]3[C@@H](O)C[C@H](O[C@H]4CC[C@@]5(C)[C@H](CC[C@@H]6[C@@H]5C[C@@H](O)[C@]5(C)[C@@H](C7=CC(=O)OC7)CC[C@]65O)C4)O[C@@H]3C)O[C@@H]2C)C[C@H](O)[C@@H]1O | -4.67
33 | O=C(CCc1ccc(O)cc1)c1c(O)cc(O)cc1O | -0.769
34 | CC1CCC2[C@](C)(CO)C(O)CC[C@]2(C)C12CCC(CO)(CCO)O2 (stereo not given in full) | 0.9
35 | CC(C)=CCC[C@H](C)CCO | 0.0595
36 | COc1c(C)c2c(c(O)c1C/C=C(\C)CCC(=O)O)C(=O)OC2 | -4.24
37 | C=CCc1ccc(O)c(OC)c1 | -0.898
38 | COc1cc2cc(Oc3ccc4ccc(=O)oc4c3)c(=O)oc2cc1OC(C)=O | 0.744
39 | COc1cc2ccc(=O)oc2c(O)c1OCC=C(C)C | -0.0513
40 | C[C@H](CCC(=O)O)[C@H]1CC[C@H]2[C@@H]3[C@H](O)C[C@@H]4C[C@H](O)CC[C@]4(C)[C@H]3C[C@H](O)[C@]12C | -0.337
